Assay results as given in PubChem BioAssay (NCATS).
Records with an inconclusive call do not appear. A number with no mark means an inactive call. The source made the active and inactive calls. Calls follow the shape of the dose curve; as a rule, active = well fitted inhibition curve with a large enough effect; inconclusive = small, poorly fitted or top-dose-only effect; inactive = flat fitted curve, though single readings scatter.

Test system: MKL-2
Test: qHTS assay to identify novel small-molecules to repurpose for Merkel cell carcinoma treatment (AID 1296009); also: nearly all actives have a fitted effect of over 60% in size
Conditions: MCC and control cell lines, CellTiter-Glo viability, 72 h; series mostly up to 46 µM; activity change, negative = cytotoxicity: at the top concentration
Summary of the method: (§1)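 Viability readout: ATP luminescence (CellTiter-Glo) after 72 hr drug exposure at 37 degree celsius. Dose-response format was 8 points for NPC and 11 points for MIPE; data normalized to in-plate controls.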
% is scaled to controls: 0 for no effect and ±100 for the full control effect; potency is read from the fitted curve at half-maximal effect.

Row | SMILES | activity change, negative = cytotoxicity | Potency | outcome
1 | CC(=O)Oc1ccc(C)cc1 | 10.2% |  | 
2 | CC(C)(C)NC[C@H](O)COc1nsnc1N1CCOCC1 | 10.2% |  | 
3 | Cc1ncc(CO)c(C=O)c1O | -6.67% |  | 
4 | CN(C)CCN1C(=O)c2ccccc2N(C)c2ccccc21 | 5.52% |  | 
5 | COc1cc(C)nc(-n2nc(C)cc2OC)n1 | 6.59% |  | 
6 | O=C1C(O)=C(O)C(=O)C(O)=C1O | 18.4% |  | 
7 | CCCCCCCCCCCCSCCOCCO | 3.44% |  | 
8 | COc1ccc(C(=O)c2ccccc2)c(O)c1 | -2.39% |  | 
9 | OC[C@H]1O[C@@H]2O[C@H]3[C@H](O)[C@@H](O)[C@@H](O[C@H]4[C@H](O)[C@@H](O)[C@@H](O[C@H]5[C@H](O)[C@@H](O)[C@@H](O[C@H]6[C@H](O)[C@@H](O)[C@@H](O[C@H]7[C@H](O)[C@@H](O)[C@@H](O[C@H]8[C@H](O)[C@@H](O)[C@@H](O[C@H]1[C@H](O)[C@H]2O)O[C@@H]8CO)O[C@@H]7CO)O[C@@H]6CO)O[C@@H]5CO)O[C@@H]4CO)O[C@@H]3CO | 8.67% |  | 
10 | CCOC(=O)c1c(N)sc2c1CCN(Cc1ccccc1)C2 |  | 3.76 µM (active) | 
11 | CCCCCCCC/C=C\CCCCCCCCN | 11.9% |  | 
12 | N#CCC(=O)NN | 7.93% |  | 
13 | C#C[C@]1(O)CC[C@H]2[C@@H]3CCC4=CC(=O)CC[C@@H]4[C@H]3CC[C@@]21CC | 7.06% |  | 
14 | CN1CCC(OC(c2ccccc2)c2ccccc2)CC1 | -2.13% |  | 
15 | CCN[C@@H]1C[C@H](N)[C@@H](OC2OC(CN)=CCC2N)[C@H](O)[C@H]1O[C@H]1OC[C@](C)(O)[C@H](NC)[C@H]1O (some centres undefined) | 2.5% [at 0.597 µM] |  | 
16 | O=C(c1ccc(F)cc1)C1CCN(CCn2c(=S)[nH]c3ccccc3c2=O)CC1 | -17.9% |  | 
17 | CC(=O)N[C@@H](CCC(=O)O)C(=O)O | 2.39% |  | 

Row | SMILES | activity change, negative = cytotoxicity | Potency | outcome
18 | CCCc1ncc(C[n+]2ccccc2C)c(N)n1 | -1.28% |  | 
19 | COc1cc(O)c(C(=O)c2ccccc2)cc1S(=O)(=O)O | -20.3% |  | 
20 | CCN(CC)CCOC(=O)C1(c2ccccc2)CCCC1 | 2.42% |  | 
21 | CCC(Cc1c(I)cc(I)c(N)c1I)C(=O)O (centres undefined) | 13% |  | 
22 | OC[C@H]1O[C@@H](Oc2ccc(O)cc2)[C@H](O)[C@@H](O)[C@@H]1O | -17.4% |  | 
23 | Cc1cccc(C)c1NC(=O)CN1CCCCCC1 | -1.11% |  | 
24 | Nc1ccc(S(=O)(=O)NCc2ccccc2)cc1 | -7.15% |  | 
25 | CN1CCc2cccc3c2[C@H]1Cc1ccc(O)c(O)c1-3 |  | 0.841 µM (active) | 
26 | CCN(CC)CCOc1ccc2c(c1)C(=O)c1cc(OCCN(CC)CC)ccc1-2 |  | 2.37 µM (active) | 
27 | CCc1oc2ccccc2c1C(=O)c1cc(I)c(O)c(I)c1 | -17.7% |  | 
28 | CCCCCN=C(N)N/N=C/c1c[nH]c2ccc(OC)cc12 | -73.3% |  | 
29 | O=C(O)CCNC(=O)c1ccccc1 |  |  | inactive
30 | CCCCC(CC)COC(=O)/C=C/c1ccc(OC)cc1 (centres undefined) | -1.65% |  | 
31 | COc1cc(NS(=O)(=O)c2ccc(N)cc2)ncn1 | 8.39% |  | 
32 | C[C@]12CCC(=O)C=C1C=C[C@@H]1[C@@H]2CC[C@@]2(C)[C@H]1CC[C@@]21CCC(=O)O1 | -27.9% |  | 
33 | Cc1ccc2c(Br)cc(Br)c(O)c2n1 |  | 5.96 µM (active) | 
34 | C=C[C@@]1(C)CC(=O)[C@]2(O)[C@@]3(C)[C@@H](O)CCC(C)(C)[C@@H]3[C@H](O)[C@H](OC(C)=O)[C@@]2(C)O1 | 7.13% |  | 

Test system: NIH3T3
Test: as above
Conditions: MCC and control cell lines, CellTiter-Glo viability, 72 h; at 44.8 µM (top of the series)
Summary of the method: as §1

Row | SMILES | outcome
35 | COc1cc(C)nc(-n2nc(C)cc2OC)n1 | inactive
36 | CN1CCC(OC(c2ccccc2)c2ccccc2)CC1 | inactive
37 | CC(=O)N[C@@H](CCC(=O)O)C(=O)O | inactive

Test system: UISO
Test: as above
Conditions: MCC and control cell lines, CellTiter-Glo viability, 72 h; series mostly up to 46 µM; activity change, negative = cytotoxicity: at the top concentration
Summary of the method: as §1

Row | SMILES | activity change, negative = cytotoxicity | Potency
38 | CC(=O)Oc1ccc(C)cc1 | 28% | 
39 | CC(C)(C)NC[C@H](O)COc1nsnc1N1CCOCC1 | 7.76% | 
40 | Cc1ncc(CO)c(C=O)c1O | 2.96% | 
41 | CN(C)CCN1C(=O)c2ccccc2N(C)c2ccccc21 | 0.845% | 
42 | O=C1C(O)=C(O)C(=O)C(O)=C1O | 17.4% | 
43 | CCCCCCCCCCCCSCCOCCO | 13.5% | 
44 | COc1ccc(C(=O)c2ccccc2)c(O)c1 | -1.08% | 
45 | OC[C@H]1O[C@@H]2O[C@H]3[C@H](O)[C@@H](O)[C@@H](O[C@H]4[C@H](O)[C@@H](O)[C@@H](O[C@H]5[C@H](O)[C@@H](O)[C@@H](O[C@H]6[C@H](O)[C@@H](O)[C@@H](O[C@H]7[C@H](O)[C@@H](O)[C@@H](O[C@H]8[C@H](O)[C@@H](O)[C@@H](O[C@H]1[C@H](O)[C@H]2O)O[C@@H]8CO)O[C@@H]7CO)O[C@@H]6CO)O[C@@H]5CO)O[C@@H]4CO)O[C@@H]3CO | 0.186% | 
46 | C#C[C@]1(OC(C)=O)CC[C@H]2[C@@H]3CCC4=C/C(=N/O)CC[C@@H]4[C@H]3CC[C@@]21CC |  | 29.9 µM (active)
47 | CCCCCCCC/C=C\CCCCCCCCN | 2.17% | 
48 | N#CCC(=O)NN | 17.4% | 
49 | C#C[C@]1(O)CC[C@H]2[C@@H]3CCC4=CC(=O)CC[C@@H]4[C@H]3CC[C@@]21CC | -5.95% | 
50 | CN1CCC(OC(c2ccccc2)c2ccccc2)CC1 | 11.1% | 
51 | CCN[C@@H]1C[C@H](N)[C@@H](OC2OC(CN)=CCC2N)[C@H](O)[C@H]1O[C@H]1OC[C@](C)(O)[C@H](NC)[C@H]1O (some centres undefined) | 19.1% [at 0.597 µM] | 
52 | CC(=O)N[C@@H](CCC(=O)O)C(=O)O | 20.2% | 
53 | CCCc1ncc(C[n+]2ccccc2C)c(N)n1 | 4.4% | 
54 | COc1cc(O)c(C(=O)c2ccccc2)cc1S(=O)(=O)O | -4.37% | 
55 | CCN(CC)CCOC(=O)C1(c2ccccc2)CCCC1 | 23.2% | 
56 | CCC(Cc1c(I)cc(I)c(N)c1I)C(=O)O (centres undefined) | 0.261% | 
57 | OC[C@H]1O[C@@H](Oc2ccc(O)cc2)[C@H](O)[C@@H](O)[C@@H]1O | -1.45% | 
58 | Cc1cccc(C)c1NC(=O)CN1CCCCCC1 | 11.9% | 
59 | Nc1ccc(S(=O)(=O)NCc2ccccc2)cc1 | 0.273% | 
60 | CCCCCN=C(N)N/N=C/c1c[nH]c2ccc(OC)cc12 |  | 11.9 µM (active)
61 | O=C(O)CCNC(=O)c1ccccc1 | 6.89% | 
62 | CCCCC(CC)COC(=O)/C=C/c1ccc(OC)cc1 (centres undefined) | 0.682% | 
63 | COc1cc(NS(=O)(=O)c2ccc(N)cc2)ncn1 | 10.9% | 
64 | C=C[C@@]1(C)CC(=O)[C@]2(O)[C@@]3(C)[C@@H](O)CCC(C)(C)[C@@H]3[C@H](O)[C@H](OC(C)=O)[C@@]2(C)O1 | 5.4% | 
